Shown are actives, neighbours in structure and some others; about 1.6% of the full set was active somewhere.
p53ts 32C kill = qHTS Screen for Compounds that Selectively Target Cancer Cells with p53 Mutations: Cytotoxicity of p53ts Cells at the Permissive Temperature. 0.93% of 130,000 active. Potency, µM (top dose mostly 46.1 µM), without a hit: at the highest dose activity change, negative = cytotoxicity, usual class: cytotoxic. H1299-p53A138V at 32C, ATP luminescence viability, 24 h;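 note: 0% = DMSO and -100% = full killing by reference compound; nearly all actives have a fitted effect of over 55% in size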
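H1299-p53 A138V cells (temperature-sensitive p53) exposed 24 h to up to 46 uM compound at 32C, where p53 is wild-type in conformation. Viability read as ATP luminescence and normalised to DMSO and 100 uM tamoxifen. AC50 fitted with the Hill equation.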
Peg3 imprint = qHTS Assay for Compounds that Induce Erasure of Genomic Imprints | mouse ES Peg3-LacZ reporter, beta-gal luminescence, 40 h | Potency, µM (top dose mostly 60.7 µM), without a hit: top-dose activity change, positive = activation, hits mostly activators | AID 1948, 2009 | 0.02% of 110,000 active
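Readout: BetaGlo luminescence (5 min, room temp) for LacZ from the normally silent maternal Peg3 allele in female Peg3LacZ-Neo ES cells. Cells 300/well, 40 h, 37C, 5% CO2. Data normalized per plate to negative controls.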
p53ts 39C tox = qHTS Screen for Compounds that Selectively Target Cancer Cells with p53 Mutations: Cytotoxicity of p53ts Cells at the Nonpermissive Temperature; 1.5% of 130,000 active; H1299-p53A138V viability at 39C, ATP luminescence, 24 h; Potency, µM (highest dose often 46.1 µM), without a hit: at the top dose activity change, negative = cell killing, usual class: cytotoxic; note: % is set by controls: 0 for no effect and ±100 for the full control effect; nearly all actives have a fitted effect of over 55% in size
IkB sig inh = IkB Signaling; ABC-DLBCL IkBa-CBG/CBR dual luciferase ratio, 4 h; response scale: scaled: untreated 0%, proteasome inhibitor 100%; 0.04% of 110,000 active; Potency, µM (series often up to 57.1 µM), for the others: at the highest dose IkBa stabilization activation; active = well fitted curve in the direction sought with a large enough effect in the signal ratio, not every such curve was filed as active; inconclusive = small, poorly fitted or top-dose-only effect, or a change in a side signal; the % refers to the signal ratio;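 note: the direction sought is a rising ratio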
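Curves were fitted separately to fusion (green), unfused (red) and ratio luminescence, then classed by r2, magnitude and activity. Cells: OCI-Ly3, 4 h compound plus doxycycline at 37C; 10 uM MG-132 defined full response.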
An asterisk follows results filed as active; ? = inconclusive; / = no result shown; [ ] = remark or other dose. Unless noted, calls come from the whole dose curve; as a rule, active = well fitted curve in the direction sought with a large enough effect; inconclusive = small, poorly fitted or top-dose-only effect, or another doubt; inactive = no such curve, though single readings can be large; an effect the other way counts as inactive or inconclusive. Potency is the fitted concentration of half-maximal effect.

SMILES	p53ts 32C kill	Peg3 imprint	p53ts 39C tox	IkB sig inh
Cc1nc2cc(NCc3nc4ccccc4n3Cc3ccccc3)ccc2n1C	3.98µM*	/	2µM*	/
COCCNc1ncnc2ccc(-c3ccccc3OC)cc12	11.2%	-16.9%	-6.7%	3.1%[11.4 µM]
Cc1cccc(NS(=O)(=O)c2cc(C(=O)O)ccc2Cl)c1	7.0%	/	5.0%	/
COC(=O)[C@@H]1O[C@@H](SCCN)[C@@H](O)[C@H](O)[C@H]1O	7.6%[9.22 µM]	-8.2%[10.9 µM]	19.8%[9.22 µM]	0.2%[11.4 µM]
O=C(Nc1ccc(-c2noc(CCc3ccccc3)n2)cc1)c1ccco1	?	-61.1%	10µM*	?
O=C(CN1C(=O)COc2ccc(S(=O)(=O)N3CCCC3)cc21)NCCc1ccc(Cl)cc1	-4.8%	-23.8%[10.9 µM]	24.8%	?
N#CC(=C1CCCC1)c1nc(-c2ccccc2O)cs1	10µM*	-74.5%	12.6µM*	0.0%
COCCN(CCOC)C(=O)c1ccc(Cc2nc3ccccc3[nH]2)cc1	5.3%	/	12.8%	/
O=C(O)[C@H]1CCCC[C@@H]1c1c2ccc(=O)c(O)c-2oc2c(O)c(O)ccc12	-5.5%[9.22 µM]	-10.1%[10.9 µM]	1.7%[9.22 µM]	0.3%[11.4 µM]
COc1cccc(OCc2nc3ccccc3n2Cc2ccccc2C)c1	6.1%	-7.4%[10.9 µM]	?	?
COc1cccc(NC(=O)C2CCN(c3ccc(Sc4ccc(C)cc4)nn3)CC2)c1	7.4%	-3.1%[10.9 µM]	-3.1%	?
Cc1ccc(-n2ncc3c(NC4CCCCC4)ncnc32)cc1Cl	?	-8.0%[10.9 µM]	?	?
c1cncc(CNc2nc(-c3ccoc3)nc3ccccc23)c1	3.6%	?	6.6%	-1.9%[11.4 µM]
Cc1cc(C)cc(NS(=O)(=O)c2ccc3[nH]cc(C(=O)NCc4ccco4)c(=O)c3c2)c1	?	-26.2%	2µM*	?
CO/N=C(\C)CCN1CCc2nc(-c3ccccc3)c(-c3ccccc3)cc2C1	12.3%[9.22 µM]	/	4.4%[9.22 µM]	/
N#CC1=C(N)SC(N)=C(C#N)C1c1ccnc2ccccc12	37.4%	-16.4%	24.3%	0.0%
O=C(O)[C@H]1C[C@H](C(=O)O)N1	13.3%	/	13.5%	-1.9%
O=C(NCCc1ccccc1Cl)c1ccc2c(c1)nc1n2CCOC1	15.8µM*	-19.1%[10.9 µM]	3.98µM*	-2.2%
CCN(C(=O)c1ccc(C(=O)N(CC)c2ccccc2C)cc1)c1ccccc1C	7.7%	-8.3%[10.9 µM]	15.5%	?
CC1C(NC(=O)/C(=N/OC(C)(C)C(=O)O)c2csc(N)n2)C(=O)N1S(=O)(=O)O (configuration not stated)	-0.2%	-0.6%	-14.6%	/
O=S(=O)(Nc1cccc(-c2ccc(N3CCCCCC3)nn2)c1)c1ccc(F)cc1	?	-9.4%[10.9 µM]	-35.1%	-1.4%
O=C(NCCc1nc2ccccc2n1CCCOc1ccc(Cl)cc1)C1CCCCC1	?	-5.1%[10.9 µM]	15.8µM*	?
CCN(CC)c1ccc(NC(=O)c2ccco2)cc1	10µM*	-35.9%	10µM*	4.9%
COc1cc(-c2nc3ccc(Cl)cn3c2Nc2ccc3c(c2)OCO3)ccc1O	-23.6%	8.4%[10.9 µM]	?	?
CCc1ccc(C2=C(C)C(N3CCC(C(=O)Nc4ccc(F)cc4)CC3)=NS2(=O)=O)cc1	?	-9.8%[10.9 µM]	10µM*	?
SMILES	p53ts 32C kill	Peg3 imprint	p53ts 39C tox	IkB sig inh
CCN1CCN(c2cc(C)c3cc(NC(=O)/C=C/c4ccc(C)cc4)ccc3n2)CC1	?	-6.1%[10.9 µM]	3.16µM*	?
COc1ccccc1Nc1nn2c(=O)c3ccc(C(=O)NCCc4ccccc4)cc3nc2s1	3.16µM*	-34.0%[10.9 µM]	3.16µM*	?
COc1cccc2cc(C(=O)Nc3ccc(CC(=O)O)cc3)c(=O)oc12	5.01µM*	-51.6%[10.9 µM]	7.94µM*	?
CCOc1ccc2nc(NC(=O)c3ccccc3)sc2c1	6.31µM*	-74.0%[10.9 µM]	?	?
CN(C)c1ccc(C2(c3ccc(N(C)C)cc3)OC(=O)c3cc(N(C)C)ccc32)cc1	0.4%[1.84 µM]	-12.1%	3.9%	1.1%
Oc1cccc2ccc(Nc3ccccn3)nc12	15.8µM*	/	10µM*	/
Cc1nn(C(C)C(=O)NC2CCCCC2)c(=O)c2c1sc1ccccc12 (configuration not stated)	12.6µM*	-33.5%[10.9 µM]	10µM*	?
COc1ccc(CNC(=O)C2CCN(c3nnc(C)c4c(C)n(-c5ccc(C)cc5)nc34)CC2)cc1	?	-7.6%[10.9 µM]	?	?
O=C(COc1ccccc1Cl)Nc1ccc2c(c1)OCCO2	?	-14.4%	?	?
COc1ccc(-c2nc3ccccc3n2Cc2ccc(Cl)cc2)cc1	-7.1%	?	37.8%	?
CC1N/C(=C\C(=O)c2ccccc2)N(O)C1(C)C (configuration not stated)	10µM*	-19.4%	12.6µM*	-0.3%
Fc1ccc(-c2nnc(NC3=NCCCCC3)o2)cc1	3.98µM*	-92.0%	3.98µM*	?
Cc1ccc(Nc2nc(N)nc(CSc3nncn3C)n2)cc1	?	/	12.6µM*	/
Fc1ccc(-c2nnc(Cc3nnc(-c4ccc(F)cc4)o3)o2)cc1	5.0%	6.9%	-2.4%	4.3%
COc1ccc2nc(-c3cccc(N)c3)[nH]c2c1	7.94µM*	/	15.8µM*	/
CCc1ccc(NS(=O)(=O)c2cc(-c3cnc(C4CC4)o3)ccc2C)cc1	31.4%	14.9%[10.9 µM]	20µM*	14.0%
Cc1cc(=O)[nH]c2nnc(SCC(=O)Nc3ccc(F)cc3F)n12	12.5%	12.8%[10.9 µM]	5.9%	4.3%
CS(=O)(=O)N(CC(=O)O)c1ccccc1	3.4%	/	-1.1%	/
Cc1ccccc1NC(=O)c1cnc2ccccn2c1=O	10µM*	/	15.8µM*	/
Cc1ccc(Cl)cc1N1CCN(CCCNC(=O)c2nnc(Cc3cccc(Cl)c3)o2)CC1	-4.5%	-14.5%[10.9 µM]	12.6µM*	?
C[C@@H](COc1ccc(/C=C\c2ccccc2)cc1)[N+](C)(C)C	32.0%	/	-10.7%	-22.8%
Cc1ccc(C(=O)Nc2ccc3c(c2)OCO3)o1	10µM*	-84.5%	?	0.0%
COc1ccc(-c2cc(C(=O)NCCc3ccccc3)c3c(-c4ccc(Cl)cc4)[nH]nc3n2)cc1	12.6µM*	-27.2%[10.9 µM]	12.6µM*	4.1%
COc1ccc(C(CNC(=O)COc2ccccc2C#N)N2CCOCC2)cc1 (configuration not stated)	-1.5%	-0.5%	1.2%	0.7%
COc1ccc2nc(-c3ccc(N)cc3)[nH]c2c1	15.8µM*	/	?	/
Cc1ccc(C)c(N2CCN(C(=O)c3cc4ccc5cccnc5c4[nH]3)CC2)c1	-4.2%	-6.5%[10.9 µM]	1.0%	0.7%
